Test results as given in PubChem BioAssay AID1159580 (chemical genetic matrix, 2015).
In all, about 5,500 compounds went through this assay and about 2,000 (36%) were called active. Roughly 18% stayed inconclusive and do not appear here. Rule as the data show it: active = normalized growth mostly below about 0.91 (no sharp cut-off); inconclusive = no clear call, values can overlap the other calls; inactive = mostly above about 0.92. Some of the results follow.

Experiment: chemical genetic growth profiling, strain panel (AID 1159580);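 also: tested at 20 µM; growth read once vehicle control cultures reached saturation at 30 °C; 1 = growth at the plate median or of vehicle wells; lower values mean less growth of the strain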
Settings: growth OD

Measured: normalized growth

O=c1cccc2n1C[C@H]1CNCC2C1
inactive: S. cerevisiae deletion strains, locus YJR043C, strain POL32, hits give low values 1.01 | S. cerevisiae deletion strains, locus YJR066W, strain TOR1, hits give low values 0.988 | S. cerevisiae deletion strains, locus YKL009W, strain mrt4, hits give low values 1.02 | S. cerevisiae deletion strains, locus YKL068W, hits give low values 0.98 | S. cerevisiae deletion strains, locus YKL085W, strain MDH1 (second series), hits give low values 1 | S. cerevisiae deletion strains, locus YKL085W, strain MDH1, hits give low values 1 | S. cerevisiae deletion strains, locus YKL160W, strain elf1, hits give low values 0.984 | S. cerevisiae deletion strains, locus YKR001C, strain vps1, hits give low values 0.964 | S. cerevisiae deletion strains, locus YKR026C, strain gcn3, hits give low values 0.994 | S. cerevisiae deletion strains, locus YKR091W, strain srl3, hits give low values 1.01 | S. cerevisiae deletion strains, locus YLL001W, strain dnm1, hits give low values 0.95 | S. cerevisiae deletion strains, locus YLL026W, hits give low values 1.01 | S. cerevisiae deletion strains, locus YLL041C, strain sdh2, hits give low values 0.998 | S. cerevisiae deletion strains, locus YLR027C, strain aat2, hits give low values 1 | S. cerevisiae deletion strains, locus YLR039C, strain RIC1, hits give low values 1.01 | S. cerevisiae deletion strains, locus YLR058C, strain SHM2, hits give low values 1.01 | S. cerevisiae deletion strains, locus YLR102C, strain apc9, hits give low values 0.985 | S. cerevisiae deletion strains, locus YLR113W, strain HOG1, hits give low values 0.979 | S. cerevisiae deletion strains, locus YLR221C, strain rsa3, hits give low values 0.971 | S. cerevisiae deletion strains, locus YLR258W, strain gsy2, hits give low values 0.982 | S. cerevisiae deletion strains, locus YLR262C, strain YPT6 (second series), hits give low values 0.998 | S. cerevisiae deletion strains, locus YLR262C, strain YPT6, hits give low values 1.01 | S. cerevisiae deletion strains, locus YLR268W, strain sec22, hits give low values 0.971 | S. cerevisiae deletion strains, locus YLR320W, strain mms22, hits give low values 0.974 | S. cerevisiae deletion strains, locus YLR330W, strain CHS5, hits give low values 0.989 | S. cerevisiae deletion strains, locus YLR342W, strain FKS1 (second series), hits give low values 1.04 | S. cerevisiae deletion strains, locus YLR342W, strain FKS1, hits give low values 1.01 | S. cerevisiae deletion strains, locus YLR357W, strain rsc2, hits give low values 1.09 | S. cerevisiae deletion strains, locus YLR370C, strain arc18, hits give low values 0.99 | S. cerevisiae deletion strains, locus YLR371W, strain rom2, hits give low values 0.976 | S. cerevisiae deletion strains, locus YLR384C, strain iki3, hits give low values 1 | S. cerevisiae deletion strains, locus YLR418C, strain cdc73, hits give low values 1.03 | S. cerevisiae deletion strains, locus YML016C, strain PPZ1, hits give low values 1.01 | S. cerevisiae deletion strains, locus YML032C, strain rad52, hits give low values 1.01 | S. cerevisiae deletion strains, locus YML120C, strain ndi1, hits give low values 0.993 | S. cerevisiae deletion strains, locus YML124C, strain tub3, hits give low values 0.995 | S. cerevisiae deletion strains, locus YMR058W, strain fet3, hits give low values 1.01 | S. cerevisiae deletion strains, locus YMR078C, strain ctf18, hits give low values 0.984 | S. cerevisiae deletion strains, locus YMR125W, strain sto1, hits give low values 0.992 | S. cerevisiae deletion strains, locus YMR129W, hits give low values 1 | S. cerevisiae deletion strains, locus YMR205C, strain PFK2, hits give low values 0.994 | S. cerevisiae deletion strains, locus YMR223W, strain ubp8, hits give low values 1.01 | S. cerevisiae deletion strains, locus YMR231W, strain pep5, hits give low values 1.01 | S. cerevisiae deletion strains, locus YMR263W, strain SAP30, hits give low values 1 | S. cerevisiae deletion strains, locus YMR307W, strain GAS1, hits give low values 1.07 | S. cerevisiae deletion strains, locus YNL067W, strain RPL9B, hits give low values 1.01 | S. cerevisiae deletion strains, locus YNL071W, strain lat1, hits give low values 1.01 | S. cerevisiae deletion strains, locus YNL153C, strain GIM3, hits give low values 1.03 | S. cerevisiae deletion strains, locus YNL183C, strain NPR1, hits give low values 0.987 | S. cerevisiae deletion strains, locus YNL209W, strain ssb2, hits give low values 1.01 | S. cerevisiae deletion strains, locus YNL233W, strain BNI4, hits give low values 1.03 | S. cerevisiae deletion strains, locus YNL248C, strain rpa49, hits give low values 1.09 | S. cerevisiae deletion strains, locus YNL250W, strain rad50, hits give low values 0.929 | S. cerevisiae deletion strains, locus YNL271C, strain bni1, hits give low values 0.988 | S. cerevisiae deletion strains, locus YNL298W, strain CLA4, hits give low values 1.01 | S. cerevisiae deletion strains, locus YNL307C, strain MCK1, hits give low values 0.983 | S. cerevisiae deletion strains, locus YNL322C, strain KRE1 (second series), hits give low values 1 | S. cerevisiae deletion strains, locus YNR049C, strain mso1, hits give low values 1 | S. cerevisiae deletion strains, locus YNR052C, strain pop2, hits give low values 1.01 | S. cerevisiae deletion strains, locus YOL006C, strain TOP1, hits give low values 1.02 | S. cerevisiae deletion strains, locus YOL012C, strain htz1 1.03 | S. cerevisiae deletion strains, locus YOL147C, strain pex11, hits give low values 0.998 | S. cerevisiae deletion strains, locus YOR001W, strain rrp6, hits give low values 0.987 | S. cerevisiae deletion strains, locus YOR061W, strain CKA2, hits give low values 1.01 | S. cerevisiae deletion strains, locus YOR069W, strain VPS5, hits give low values 0.999 | S. cerevisiae deletion strains, locus YOR070C, strain gyp1, hits give low values 0.998 | S. cerevisiae deletion strains, locus YOR080W, strain dia2, hits give low values 1 | S. cerevisiae deletion strains, locus YOR083W, strain WHI5, hits give low values 0.991 | S. cerevisiae deletion strains, locus YOR106W, strain vam3, hits give low values 1.01 | S. cerevisiae deletion strains, locus YOR136W, strain idh2, hits give low values 0.994 | S. cerevisiae deletion strains, locus YOR144C, strain elg1, hits give low values 1 | S. cerevisiae deletion strains, locus YOR184W, strain ser1, hits give low values 0.996 | S. cerevisiae deletion strains, locus YOR231W, strain MKK1, hits give low values 1.02 | S. cerevisiae deletion strains, locus YOR265W, strain rbl2, hits give low values 1.01 | S. cerevisiae deletion strains, locus YOR270C, strain vph1, hits give low values 1.05 | S. cerevisiae deletion strains, locus YOR290C, strain snf2, hits give low values 0.958 | S. cerevisiae deletion strains, locus YOR316C, strain cot1, hits give low values 0.994 | S. cerevisiae deletion strains, locus YPL051W, strain arl3, hits give low values 1 | S. cerevisiae deletion strains, locus YPL078C, strain atp4, hits give low values 0.997 | S. cerevisiae deletion strains, locus YPL106C, strain sse1, hits give low values 0.957 | S. cerevisiae deletion strains, locus YPL240C, strain hsp82, hits give low values 0.993 | S. cerevisiae deletion strains, locus YPL241C, strain CIN2, hits give low values 1 | S. cerevisiae deletion strains, locus YPL256C, strain CLN2, hits give low values 1.07 | S. cerevisiae deletion strains, locus YPR119W, strain clb2, hits give low values 0.981 | S. cerevisiae deletion strains, locus YPR141C, strain kar3, hits give low values 0.982 | S. cerevisiae deletion strains, locus YPR163C, strain tif3, hits give low values 0.993 | S. cerevisiae deletion strains, locus YPR167C, strain met16, hits give low values 0.98 | S. cerevisiae deletion strains, strain wtn01, hits give low values 0.958 | S. cerevisiae strains, strain wild type, hits give low values 1.01
